Inconclusive results are not listed. Calls of active or inactive are those of the source. The calls were made as follows: active = hit-call score of the fitted dose curve at least 0.9, where 1 is the maximum; inconclusive = response in the unintended direction; inactive = score below 0.9.
Tests used:
[1] = TOX21_p53_BLA_p2_viability: Viability Assessment in the Tox21 HCT-116 p53 Agonism Beta-lactamase Assay, Phase 2 (AID 2283591);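 also: compound exposure lasted 16 h at 37 °C; actives lower the ATP signal meaning cytotoxicity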
Method in brief: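 HCT-116 p53-bla cells (4000/well) rested 5 h at 37C, then received compounds in DMSO (217-fold dilution) for 16 h at 37C, 5% CO2. After the CCF4 read, CellTiter-Glo was added; ATP luminescence was read after 30 min at room temperature.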

[2] = biological target: Cellular tumor antigen p53 (Homo sapiens) (UniProt P04637); assay: TOX21_p53_BLA_p2_ratio: Tox21 HCT-116 p53 Agonism Beta-lactamase Assay, Ratio, Phase 2 (AID 2283592)
Sequence of Cellular tumor antigen p53 (Homo sapiens) (P04637 whole entry, looked up): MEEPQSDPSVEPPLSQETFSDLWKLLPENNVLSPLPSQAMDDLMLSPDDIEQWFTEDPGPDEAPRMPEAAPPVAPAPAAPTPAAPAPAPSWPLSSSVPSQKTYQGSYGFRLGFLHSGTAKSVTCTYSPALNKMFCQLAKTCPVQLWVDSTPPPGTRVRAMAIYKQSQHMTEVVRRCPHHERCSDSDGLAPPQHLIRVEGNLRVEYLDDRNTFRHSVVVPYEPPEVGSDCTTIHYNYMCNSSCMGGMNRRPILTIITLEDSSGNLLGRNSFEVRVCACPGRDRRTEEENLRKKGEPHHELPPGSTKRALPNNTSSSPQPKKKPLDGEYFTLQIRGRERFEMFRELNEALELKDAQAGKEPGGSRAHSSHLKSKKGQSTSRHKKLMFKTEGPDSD
Method in brief: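 Plated HCT116 p53-bla cells (4000/well) received compound after 5 h, then 16 h at 37C/5% CO2. CCF4-AM added, 2 h RT. Ratio of 460 to 530 nm emission taken as the p53 reporter signal.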

[3] = biological target: Cellular tumor antigen p53 (Homo sapiens) (UniProt P04637); assay: TOX21_p53_BLA_p3_ratio: Tox21 HCT-116 p53 Agonism Beta-lactamase Assay, Ratio, Phase 3 (AID 2283596)
Method in brief: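 Cells were seeded at 4000/well, rested 5 h at 37C, then dosed with DMSO compound solutions (217-fold dilution) for 16 h. CCF4-AM substrate was loaded for 2 h at room temperature, and the 460/530 nm emission ratio was fitted for gain of signal versus DMSO.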

[4] = biological target: Cellular tumor antigen p53 (Homo sapiens) (UniProt P04637); assay: TOX21_p53_BLA_p5_ratio: Tox21 HCT-116 p53 Agonism Beta-lactamase Assay, Ratio, Phase 5 (AID 2283599)
Method in brief: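 HCT-116 cells carrying a p53-inducible beta-lactamase reporter were seeded at 4000 cells/well and dosed after 5 h with compound in DMSO (217-fold dilution). After 16 h at 37C, CCF4-AM substrate was added for 2 h, and the 460/530 nm emission ratio was scored as gain-of-signal versus DMSO.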

[5] = TOX21_p53_BLA_p5_viability: Viability Assessment in the Tox21 HCT-116 p53 Agonism Beta-lactamase Assay, Phase 5 (AID 2283600)
Method in brief: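 Workflow: seed 4000 cells per well, wait 5 h, add compounds (DMSO, 217-fold dilution), incubate 16 h, load CCF4-AM 2 h, add CellTiter-Glo, read luminescence after 30 min.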

[6] = biological target: Cellular tumor antigen p53 (Homo sapiens) (UniProt P04637); assay: TOX21_p53_BLA_p4_ratio: Tox21 HCT-116 p53 Agonism Beta-lactamase Assay, Ratio, Phase 4 (AID 2283601)
Method in brief: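 HCT116 cells carrying an inducible beta-lactamase reporter were plated at 4000 cells/well, rested 5 h, then exposed to compounds in DMSO (217-fold dilution) for 16 h at 37C. CCF4-AM substrate was loaded 2 h at room temperature; 460/530 nm emission ratio scored gain-of-signal versus DMSO.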

Measured: outcome

N=C(N=C(N)N)N1CCOCC1
inactive: [1] | [2] | [3] | [4] | [5] | [6]

O=Cc1ccc(Cl)cc1
inactive: [1] | [2] | [3] | [4] | [5] | [6]

O=[N+]([O-])c1ccccc1Nc1ccccc1
inactive: [1] | [2] | [3] | [4] | [5] | [6]

CO/N=C(\C(=O)N[C@@H]1C(=O)N2C(C(=O)O)=CCS[C@H]12)c1csc(N)n1
inactive: [1] | [2] | [3] | [4] | [5] | [6]

CC(C(=O)O)c1ccc2c(c1)[nH]c1ccc(Cl)cc12 (centres undefined)
inactive: [1] | [2] | [3] | [4] | [5] | [6]

O=C(O)c1cc(O)c2c(c1)[C@H]([C@H]1c3cc(C(=O)O)cc(O)c3C(=O)c3c(O[C@@H]4O[C@H](CO)[C@@H](O)[C@H](O)[C@H]4O)cccc31)c1cccc(O[C@@H]3O[C@H](CO)[C@@H](O)[C@H](O)[C@H]3O)c1C2=O
inactive: [1] | [2] | [3] | [4] | [5] | [6]

CC1CCC(NC(=O)N(CCCl)N=O)CC1 (centres undefined)
inactive: [1] | [2] | [3] | [4] | [5] | [6]

OCCN1CCN(CCO)CC1
inactive: [1] | [2] | [3] | [4] | [5] | [6]

CCC1OCC(COc2ccc(Oc3ccccc3)cc2)O1 (centres undefined)
inactive: [1] | [2] | [3] | [4] | [5] | [6]

— PubChem BioAssay (EPA / NIEHS)
